# Measurements published in PubChem BioAssay (NCI).
# Several values for one entry are separate records, joined by “and”; a condition that tells them apart may be missing. Equal values may be shown once. About 83,000 compounds went through this panel and 20% of them were active in at least one assay; those are over-represented in the sample as a whole.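 Activity criterion: percent growth below 10, measured after cells in 96-well plates were exposed to a single compound concentration for 48 hours.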 Unmarked numbers belong to inactive results. Activity calls are given as the source filed them.
# Test system: HL-60(TB) leukemia
# Experiment: NCI-60 one-dose screen, 48 h (100 = growth as untreated, 0 = no growth, -100 = all killed)
# Conditions: 10 µM unless noted
row,Compound,growth
1,C=C1CCC2C(C)(CO)C(O)CCC2(C)C1CC(NCc1ccccc1)C1=CCOC1=O (stereo not given),111%
2,Cc1cnc(N)nc1OCCNC(=O)c1cccc(-c2ccc(S(=O)(=O)Nc3ccc4c(c3)N(C(=O)C3CC3)CCC4)cc2)c1,43.3%
3,COc1ccc(C(c2cc(OC)c(OC)c(OC)c2)N2CCN(c3ccccc3)CC2)cc1 (stereo not given),67.1%
4,COc1cc(Nc2nc3ccccc3nc2NS(=O)(=O)c2ccc(NC(=O)c3ccc(C)c(OC)c3)cc2)cc(OC)c1,74.8% and 26.7%
5,O=C1c2cccnc2-c2nccc3c2c1nc1cc(Br)ccc13,-68.1% (active) and -56.3% (active)
6,CCOC(=O)[C@]1(Br)CC[C@@]1(Br)C(=O)OCC,47.7%
7,COc1ccc(C2C3=C(COC3=O)N(CCO)c3cc4c(cc32)CCC4)cc1 (stereo not given),4.72% (active)
8,CCc1[nH]nc(-c2ccc(OC)cc2)c1-c1ccccc1OCCN(CC)CC,92.8%
9,Nc1cccc(Nc2cc(S(=O)(=O)O)c(N)c3c2C(=O)c2ccccc2C3=O)c1,105%
10,O=S(=O)(NCCCNc1nccc(-c2c(-c3ccc(F)c(O)c3)nc3sccn23)n1)c1ccccc1,69.8%
11,OC(Cc1cccnc1)c1ccccc1 (stereo not given),64.3%
12,COc1cc(CNCCN2C(=O)c3ccc4c5c(ccc(c35)C2=O)C(=O)N(CCNCc2cc(OC)c(OC)c(OC)c2)C4=O)cc(OC)c1OC,-48.7% (active)
13,c1ccc(Nc2ccc(Nc3nc(-c4ccccc4)nc4ccccc34)cc2)cc1,87.1%
14,O=C1CCC(N2Cc3c(C#CCCCNC(=O)c4cc5c(o4)C(=O)c4ccccc4C5=O)cccc3C2=O)C(=O)N1 (stereo not given),-1.27% (active)
15,O=S(=O)(NCCCNc1cc(-c2cn(-c3ccccc3)nc2-c2cccc(O)c2)ccn1)c1ccc(Cl)cc1,1.22% (active)
16,C=C(C)[C@@H]1CCC=C2CC[C@]3(C)[C@H](CC[C@@H]4[C@@]5(C)CCCNC(C)(C)[C@@H]5CC[C@]43C)[C@H]21,27.7%
17,Cc1[c-]onc1C.Cc1[c-]onc1C.[Ag].[Ag].[NH-]S(=O)(=O)c1ccc(N=Nc2cc(N=Nc3ccc(S([NH-])(=O)=O)cc3)c3c(NC(=O)C(Cl)Cl)cccc3c2OC(=O)C(Cl)Cl)cc1,38.1%
18,C[C@@H](C(=O)NCCCC#Cc1cnc(Nc2ccc(C#N)cc2)nc1NC1CC1)N(C)C(=O)/C=C/CN(C)C,42.6%
19,COc1ccc(Nc2nc(SCC(C)C)nc(-c3ccc(F)cc3)c2C#N)cc1,38.4%
20,O=C1C(=O)N(CCCCn2cc(CO)nn2)c2ccccc21,91.9%

row,Compound,growth
1,O=C(Cn1c(=O)sc2ccccc21)NNS(=O)(=O)c1ccccc1[N+](=O)[O-],94.9%
2,O=C1/C(=C/c2ccc(Cl)cc2)COc2ccc(O)c(O)c21,-11.7% (active)
3,COc1cc(NC(N)=NCCC(C)(C)c2ccc(C(F)(F)F)cc2)ncc1C#N,-34.6% (active)
4,Cc1ccc(-c2cc(O)c(-c3ccc(C)cc3C)cc2O)c(C)c1,21.2%
5,O=C1Nc2ccccc2/C1=C\c1c(-c2ccc(F)cc2)nc2ccccn12,70.3%
6,CCOC(=O)N(O)c1ccc(/C=C/c2ccccc2)cc1,61.1% and 43.9%
7,COc1cc(NC(=O)Nc2cnc(Nc3ccc(N4CCOCC4)cc3)nc2Oc2cccc(OC)c2)cc(OC)c1,22.8%
8,COCCNCC(O)Cn1c2ccc(Cl)cc2c2cc(Cl)ccc21 (stereo not given),-42.6% (active)
9,O=C1N(C2CCCCC2)C(=O)N1C1CCCCC1,-16.2% (active)
10,CCCOCC(O)CNCCN (stereo not given),99.8%
11,COc1ccc(Cc2nc3cc(OC)c(OC)cc3c(=O)[nH]2)cc1,16.4%
12,Nc1nc(Cl)nc2c1ncn2C1OC(CO)C(O)C1O (stereo not given),-20.7% (active) and -3.23% (active)
13,CC(C)(C)[Si](C)(C)OC1[C@@H](COC(N)=O)O[C@@H](n2cnc3c(N)ncnc32)[C@H]1O[Si](C)(C)C(C)(C)C (stereo not given in full),-18% (active)
14,CCN(CC)CCCNc1nc(C)cc(Nc2ccc3nc(C)cc(N)c3c2)n1,106%
15,Cn1cc(C(=O)c2nc(-c3c[nH]c4ccccc34)no2)c2cc(F)ccc21,-6.73% (active)
16,Cc1cc(C)cc(S(=O)(=O)n2ccc(-c3ccc4c(c3)CCC(C)(C)O4)n2)c1,99.8%
17,COc1ccc(-n2nnc(C(=O)O)c2-c2cc(OC)c(OC)c(OC)c2)cc1,98.8%
18,O=C(NO)c1ccc(-n2nc(-c3ccccc3)c3ccccc32)cc1,62.4%
19,COc1ccc(C(=O)n2nc(CC(=O)NCc3ccccc3)nc2N)cc1,91.9%
20,CCCCCCCCCCCCCCCCNC(=O)Nc1ccc(C)c(NC(=O)NCCCCCCCCCCCCCCCC)c1,98.8%
